The text below walks through data of PubChem BioAssay (NCATS).

Records with an inconclusive call do not appear. Where a call stands in place of a potency, no number is given. Active and inactive are the calls of the source. The call rests on the fitted dose curve; in most records, active means well fitted cell-killing curve with a large enough effect; inconclusive means small, poorly fitted or top-dose-only effect, or effect the other way; inactive means no such curve, though single readings can be large or run the other way.
Potency means the concentration at half of the fitted maximal effect.

The nature of this experiment: Quantitative High-Throughput drug screen in 47 multiple myeloma cell lines against the NCATS MIPE library collection: KMS28BM_JCRB cell viability assay (AID 1919874). Further: nearly all actives have a fitted effect of over 35% in size. The conditions noted are these: CellTiter-Glo ATP, 48 h; series mostly up to 45.8 µM. The source says: PI: Beverly A. Mock Ph.D.
Laboratory of Cancer Biology and Genetics,
Center for Cancer Research, National Cancer Institute,
National Institute of Health, Bethesda, Maryland
Drug resistance and disease progression are common in multiple myeloma (MM) patients, underscoring the need for new therapeutic combinations. […] We hypothesized that effective combinations would reduce MYC expression and enhance p16 activity. […] These preclinical data identify potentially useful drug combinations for evaluation in drug-resistant MM and reveal potential mechanisms of combined drug sensitivity.
Described herein is the primary MIPE qHTS used to cherrypick compounds. Validated compounds were then further tested for potential synergistic activiy.
[1] Peat TJ, Gaikwad SM, Dubois W, Gyabaah-Kessie N, Zhang S, Gorjifard S, Phyo Z, Andres M, Hughitt VK, Simpson RM, Miller MA, Girvin AT, Taylor A, Williams D, D'Antonio N, Zhang Y, Rajagopalan A, Flietner E, Wilson K, Zhang X, Shinn P, Klumpp-Thomas C, McKnight C, Itkin Z, Chen L, Kazandijian D, Zhang J, Michalowski AM, Simmons JK, Keats J, Thomas CJ, Mock BA. Drug combinations identified by high-throughput screening promote cell cycle transition and upregulate Smad pathways in myeloma. Cancer Lett. 2023 Aug 1;568:216284. doi: 10.1016/j.canlet.2023.216284. Epub 2023 Jun 24. PMID: 37356470; PMCID: PMC10408729.
SEQUENCE No. (e.g., 1, 2, 3, etc.); […] (e.g., Cells, Incubation, Reagent, etc.); VALUE and DESCRIPTION.
1; Cells; 5 uL; white, solid bottom 1536-well Greiner assay plate.
2; Compounds; 23 nL; Kalypsis pin tool (Wako USA) equipped with a 1536-well pin head to transfer to the assay plates.
3; Incubation; 48 hours; 37C incubation.
4; Reagent;5uL; CellTiter Glo (Promega).
5; Detector; 425V; Luminescence; Viewlux PerkinElmer.
NOTES (numbers refer to Sequence numbers above)
1. The cell-based screening methods employed in this study were like those previously published. Briefly, the corresponding myeloma cell lines were screened in 1,536-well plates with 500 cells, 5-uL per well for inhibition of cell viability (assessed by measuring ATP levels with CellTiterGlo).
2. NCATS MIPE 4.0 library of approved and investigational drugs were added using the Kalypsis pin tool. Wells treated with DMSO only for 100% viability and media only for 0% viability were used as controls.
3. The assay plates were covered and incubated for 48 hours in a 37C, 5% CO2 incubator with controlled humidity.
4. After 48 hours, CellTilter-GloTM luminescent substrate mix (Promega) reagent was added to the assay plate and plates we incubated for 5 min at room temperature.
5. Signal was measured as median relative luminescence units on a ViewLux (PerkinElmer) multiplate reader.
[1] Heske CM, Davis MI, Baumgart JT, Wilson K, Gormally MV, Chen L, Zhang X, Ceribelli M, Duveau DY, Guha R, Ferrer M, Arnaldez FI, Ji J, Tran HL, Zhang Y, Mendoza A, Helman LJ, Thomas CJ. Matrix Screen Identifies Synergistic Combination of PARP Inhibitors and Nicotinamide Phosphoribosyltransferase (NAMPT) Inhibitors in Ewing Sarcoma. Clin Cancer Res. 2017 Dec 1;23(23):7301-7311. doi: 10.1158/1078-0432.CCR-17-1121. Epub 2017 Sep 12. PMID: 28899971; PMCID: PMC6636827.
With `O=C(N[C@H](CO)[C@H](O)c1ccc([N+](=O)[O-])cc1)C(Cl)Cl`, the Potency entry was “inactive”.

For `O=C(O)CSCC(=O)NC1CCSC1=O` (stereo not given), the Potency result was “inactive”.

On to `CC1=NN(c2ccccc2)C(=O)C1`, for which the Potency entry was “inactive”.

As for `COc1cc(NCc2ccc3nc(N)nc(N)c3c2C)cc(OC)c1OC`, the Potency is 20.9 µM (active).

For the molecule `C1CCC(C(CC2CCCCN2)C2CCCCC2)CC1` (stereo not given), the Potency was 9.35 µM (active).

On to `CNS(=O)(=O)Cc1ccc2[nH]cc(CCN(C)C)c2c1`, for which the Potency result is “inactive”.

With `Cc1noc(NS(=O)(=O)c2ccc(N)cc2)c1C`, the Potency result was “inactive”.

For the molecule `CC(C)(C)C(=O)OCOP(=O)(COCCn1cnc2c(N)ncnc21)OCOC(=O)C(C)(C)C`, the Potency is 11.8 µM (active).

`CC[C@H](NC(C)C)[C@H](O)c1ccc(O)c2[nH]c(=O)ccc12`: the Potency entry was “inactive”.

Regarding `Nc1[nH]c(=O)ncc1F`, the Potency result is “inactive”.

For the molecule `COC(c1ccccc1)(c1ccccc1)[C@H](Oc1nc(C)cc(C)n1)C(=O)O`, the Potency result was “inactive”.

For the molecule `CC(C)(C)NC(=O)[C@H]1CC[C@H]2[C@@H]3CC[C@H]4NC(=O)C=C[C@]4(C)[C@H]3CC[C@]12C`, the Potency entry was “inactive”.

For `NNC(=O)c1ccncc1`, the Potency result is “inactive”.

Turning to `C[C@]12C=CC(=O)C=C1CC[C@@H]1[C@@H]2C(=O)C[C@@]2(C)[C@H]1CC[C@]2(O)C(=O)CO`, the Potency result was “inactive”.

On to `O=C(O)c1cn(C2CC2)c2cc(N3CCNCC3)c(F)cc2c1=O`, for which the Potency entry was “inactive”.

As to `S=P(N1CC1)(N1CC1)N1CC1`, the Potency result was “inactive”.

For `CCn1cc(C(=O)O)c(=O)c2cc(F)c(N3CCNCC3)nc21`, the Potency entry was “inactive”.

As to `CC(N)C12CC3CC(CC(C3)C1)C2` (stereo not given), the Potency result was “inactive”.

For `CNNCc1ccc(C(=O)NC(C)C)cc1`, the Potency entry was “inactive”.

`CNC(=O)c1cc(Oc2ccc(NC(=O)Nc3ccc(Cl)c(C(F)(F)F)c3)cc2)ccn1`: the Potency is 20.9 µM (active).

`CCc1c2c(nc3ccc(OC(=O)N4CCC(N5CCCCC5)CC4)cc13)-c1cc3c(c(=O)n1C2)COC(=O)[C@]3(O)CC`: the Potency was 0.469 µM (active).

As to `CCN(CC)CCn1c(=O)c(Cc2ccc(OC)cc2)nc2ccccc21`, the Potency result was “inactive”.

As to `O[C@@H](CNC[C@H](O)[C@H]1CCc2cc(F)ccc2O1)[C@@H]1CCc2cc(F)ccc2O1`, the Potency is 18.7 µM (active).

Turning to `Cc1onc(-c2ccccc2Cl)c1C(=O)N[C@@H]1C(=O)N2[C@@H]1SC(C)(C)[C@@H]2C(=O)O`, the Potency entry was “inactive”.

In the case of `COc1cc(NS(=O)(=O)c2ccc(N)cc2)nc(OC)n1`, the Potency result is “inactive”.

`CC(C)OC(=O)C(C(=O)OC(C)C)=C1SC=CS1`: the Potency entry was “inactive”.

`Cn1c(=O)c2c(ncn2CC(O)CO)n(C)c1=O` (stereo not given): the Potency entry was “inactive”.

On to `Nc1nc(=S)c2[nH]cnc2[nH]1`, for which the Potency was 5.26 µM (active).

For `C[C@@H]1C[C@H]2[C@@H]3CCC4=CC(=O)C=C[C@]4(C)[C@@]3(Cl)[C@@H](O)C[C@]2(C)[C@@]1(OC(=O)c1ccco1)C(=O)CCl`, the Potency was 29.6 µM (active).

As for `NC(=O)c1ccc2[nH]ccc2c1`, the Potency entry is “inactive”.

For the molecule `CC1=C(C(=O)O)N2C(=O)[C@@H](NC(=O)C(N)c3ccccc3)[C@H]2SC1` (stereo not given in full), the Potency result is “inactive”.

For the molecule `COc1nc(N)nc2c1ncn2[C@@H]1O[C@H](CO)[C@@H](O)[C@@H]1O`, the Potency entry is “inactive”.

Regarding `Nc1ccc(S(=O)(=O)Nc2ccccn2)cc1`, the Potency result was “inactive”.

Take `CCc1cc(C(N)=S)ccn1`: the Potency result was “inactive”.

On to `CN1CCN(c2c(F)cc3c(=O)c(C(=O)O)cn4c3c2OCN4C)CC1`, for which the Potency entry is “inactive”.

In the case of `CCN1CCCC1CNC(=O)c1cc(S(N)(=O)=O)ccc1OC` (stereo not given), the Potency entry was “inactive”.

Consider `CCOC(=O)[C@H](CCc1ccccc1)N[C@H]1CCc2ccccc2N(CC(=O)O)C1=O`, for which the Potency was 18.7 µM (active).

`Cc1ccnc2c1NC(=O)c1cccnc1N2C1CC1`: the Potency entry is “inactive”.

As to `CN(C)CCc1c[nH]c2ccc(CS(=O)(=O)N3CCCC3)cc12`, the Potency result was “inactive”.

With `C#CCN[C@@H]1CCc2ccccc21`, the Potency result is “inactive”.
